# The supplement of paper PMC7380943
# Where a name gives a salt, the structure may show the parent alone. ± gives the standard deviation of the averaged measurements.
# Assays:
# [1] = tested on: CLZ3 (HCA2 human fibroblast dual HR-NHEJ reporter); experiment: NHEJ repair efficiency (GFP+ cells) relative to control (log10 fold); higher = more non-homologous end joining; details: 5 µM; doxycycline 0.5 ug/mL
# [2] = tested on: CLZ3 (HCA2 human fibroblast dual HR-NHEJ reporter); experiment: HR repair efficiency (tdTomato+ cells) relative to control (log10 fold); higher = more homologous recombination; details: 5 µM; doxycycline 0.5 ug/mL
# 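Wherever HR repair efficiency (tdTomato+ cells) relative to control is given: compound given one day before doxycycline, which switches on I-SceI endonuclease expression to create double-strand breaks within the integrated reporter.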
# 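Wherever NHEJ repair efficiency (GFP+ cells) relative to control is given: compound given one day ahead of doxycycline, which switches on I-SceI endonuclease to cut the chromosomally integrated reporter and create DSBs.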
smiles,measurement,setting,value
CC1(C)C2CCC1(C)C(O)C2 (stereo unspecified) [Borneol],NHEJ repair efficiency (log10),[1],0.0116 ± 0.059
same,HR repair efficiency (log10),[2],0.0372 ± 0.12
COc1ccc(/C=C/c2cc(O)cc(O[C@@H]3O[C@H](CO)[C@@H](O)[C@H](O)[C@H]3O)c2)cc1 [Desoxyrhaponticin],NHEJ repair efficiency (log10),[1],0.161
same,HR repair efficiency (log10),[2],0.245
COc1c(O)cc2c(c1O)[C@@H]1O[C@H](CO)[C@@H](O)[C@H](O)[C@H]1OC2=O [Bergenin],NHEJ repair efficiency (log10),[1],0.0025
same,HR repair efficiency (log10),[2],-0.0334
C[N+]1(C)CCCC1C(=O)O (stereo unspecified) [Stachydrine Hydrochloride],NHEJ repair efficiency (log10),[1],-0.0485
same,HR repair efficiency (log10),[2],0.12
O=C(/C=C/c1ccc(O)c(O)c1)O[C@@H]1[C@H](O)C[C@@](O)(C(=O)O)C[C@H]1OC(=O)/C=C/c1ccc(O)c(O)c1 [Isochlorogenic acid B],NHEJ repair efficiency (log10),[1],0.142
same,HR repair efficiency (log10),[2],0.105
C=C[C@H]1[C@H](O[C@@H]2O[C@H](CO)[C@@H](O)[C@H](O)[C@H]2O)OC=C(C(=O)OC)[C@H]1CC(=O)O [Secoxyloganin],NHEJ repair efficiency (log10),[1],0.0169
same,HR repair efficiency (log10),[2],-0.19
O=C(O)[C@H]1O[C@@H](Oc2cc3oc(-c4ccc(O)cc4)cc(=O)c3c(O)c2O)[C@H](O)[C@@H](O)[C@@H]1O [Scutellarin],NHEJ repair efficiency (log10),[1],-0.122
same,HR repair efficiency (log10),[2],0.0441
CC(=O)C1=C(O)C=C2Oc3c(C(C)=O)c(O)c(C)c(O)c3C2(C)C1=O (stereo in doubt) [Usnic Acid],NHEJ repair efficiency (log10),[1],0.00929
same,HR repair efficiency (log10),[2],0.00791
O=c1cc(-c2ccc(O)cc2)oc2c([C@@H]3O[C@H](CO)[C@@H](O)[C@H](O)[C@H]3O)c(O)c([C@@H]3OC[C@H](O)[C@H](O)[C@H]3O)c(O)c12 [Isoschaftoside],NHEJ repair efficiency (log10),[1],-0.0804
same,HR repair efficiency (log10),[2],0.0575
COc1cc2c(cc1OC)[C@@H]1Cc3ccc(OC)c(OC)c3CN1CC2 [Rotundine],NHEJ repair efficiency (log10),[1],-0.0594
same,HR repair efficiency (log10),[2],0.112
O=c1c(-c2ccc(O)cc2)coc2cc(O[C@@H]3O[C@H](CO)[C@@H](O)[C@H](O)[C@H]3O)ccc12 [Daidzin],NHEJ repair efficiency (log10),[1],-0.234
same,HR repair efficiency (log10),[2],0.03
O=c1c(O)c(-c2ccc(O)c(O)c2)oc2cc(O)ccc12 [Fisetin],NHEJ repair efficiency (log10),[1],-0.223
same,HR repair efficiency (log10),[2],-0.0214
CCOC(=O)c1cc(O)c(O)c(O)c1 [Gallic Acid Ethyl Ester],NHEJ repair efficiency (log10),[1],0.018
same,HR repair efficiency (log10),[2],0.00694
O=c1oc2c(O)cc(O)cc2c2oc3cc(O)c(O)cc3c12 [Isodemethylwedelolacton],NHEJ repair efficiency (log10),[1],-0.0118
same,HR repair efficiency (log10),[2],0.0907
C=C[C@@H]1[C@@H](O[C@@H]2O[C@H](CO)[C@@H](O)[C@H](O)[C@H]2O)OC=C(C(=O)OC)[C@@H]1CCOC(=O)c1cc(O)c(O)c(O)c1 [Cornuside I],NHEJ repair efficiency (log10),[1],-0.0558
same,HR repair efficiency (log10),[2],0.0608
C[C@H]1CC[C@@]2(OC1)O[C@H]1C[C@H]3[C@@H]4CC[C@@H]5C[C@@H](O)CC[C@]5(C)[C@H]4CC[C@]3(C)[C@H]1[C@@H]2C [Sarsasapogenin],NHEJ repair efficiency (log10),[1],-0.068
same,HR repair efficiency (log10),[2],0.0364
COc1cc(-c2oc3cc(O)cc(O)c3c(=O)c2O[C@@H]2O[C@H](CO)[C@@H](O)[C@H](O)[C@H]2O[C@@H]2O[C@@H](C)[C@H](O)[C@@H](O)[C@H]2O)ccc1O [Isorhamnetin-3-O-Nehesperidine],NHEJ repair efficiency (log10),[1],-0.039
same,HR repair efficiency (log10),[2],-0.0649
COc1ccc([C@@H]2OC[C@H]3[C@@H]2CO[C@@H]3c2ccc(O[C@@H]3O[C@H](CO)[C@@H](O)[C@H](O)[C@H]3O)c(OC)c2)cc1OC [Forsythin],NHEJ repair efficiency (log10),[1],-0.0743
same,HR repair efficiency (log10),[2],-0.0814
"CC1(C)[C@H](OC(=O)c2ccccc2)CC[C@]2(C)C3=C([C@@H](O)C[C@@H]12)[C@@]1(C)CC[C@@]2(C)CC[C@@](C)(COC(=O)c4ccccc4)C[C@H]2[C@]1(C)CC3 [3,29-Dibenzoyl Rarounitriol]",NHEJ repair efficiency (log10),[1],-0.00463
same,HR repair efficiency (log10),[2],0.103
C[C@@]12C[C@@]3(O)O[C@@H](O1)[C@]1(COC(=O)c4ccccc4)[C@@H]3C[C@]12O[C@@H]1O[C@H](COC(=O)c2ccccc2)[C@@H](O)[C@H](O)[C@H]1O [Benzoylpaeoniflorin],NHEJ repair efficiency (log10),[1],-0.0544
same,HR repair efficiency (log10),[2],-0.0282
C=C(C)[C@H](CC=C(C)C)Cc1c(O)cc(OC)c2c1O[C@H](c1ccc(O)cc1O)CC2=O [Kurarinone],NHEJ repair efficiency (log10),[1],0.0108
same,HR repair efficiency (log10),[2],0.0158
C=C1C[C@@]2(O)O[C@@]3(C[C@H]2C(C)C)[C@@H](C)CC[C@@H]13 [Curcumol],NHEJ repair efficiency (log10),[1],-0.0784
same,HR repair efficiency (log10),[2],0.163
C[C@@H]1O[C@@H](O[C@H]2[C@H](Oc3cc(O)c4c(c3)O[C@H](c3ccc(O)cc3)CC4=O)O[C@H](CO)[C@@H](O)[C@@H]2O)[C@H](O)[C@H](O)[C@H]1O [Naringin],NHEJ repair efficiency (log10),[1],-0.127
same,HR repair efficiency (log10),[2],-0.0146
CC(CCC(OC1OC(CO)C(O)C(O)C1OC1OC(CO)C(O)C(O)C1O)C(C)(C)O)C1CCC2(C)C3CC=C4C(CCC(OC5OC(COC6OC(CO)C(O)C(O)C6O)C(O)C(O)C5O)C4(C)C)C3(C)C(O)CC12C (stereo unspecified) [Mogroside IV],NHEJ repair efficiency (log10),[1],0.0766
same,HR repair efficiency (log10),[2],0.171
C[C@@]1(CO)C[C@@H](O)C[C@@]2(C)[C@@H]3CC[C@](C)([C@@H](O)CO)C=C3CC[C@H]12 [Kirenol],NHEJ repair efficiency (log10),[1],-0.121
same,HR repair efficiency (log10),[2],0.0441
CC[C@]12CCCN3CCc4c(n(c5ccccc45)[C@@](O)(C(=O)OC)C1)[C@@H]32 [Vincamine],NHEJ repair efficiency (log10),[1],0.104
same,HR repair efficiency (log10),[2],0.0346
Cc1cc(O)cc(O[C@@H]2O[C@H](CO)[C@@H](O)[C@H](O)[C@H]2O)c1 [Orcinol Glucoside],NHEJ repair efficiency (log10),[1],0.0229
same,HR repair efficiency (log10),[2],-0.0841
COc1ccc(-c2oc3c(CC=C(C)C)c(O[C@@H]4O[C@H](CO)[C@@H](O)[C@H](O)[C@H]4O)cc(O)c3c(=O)c2O[C@@H]2O[C@@H](C)[C@H](O)[C@@H](O)[C@H]2O[C@@H]2O[C@@H](C)[C@H](O)[C@@H](O)[C@H]2O)cc1 [Epimedin C],NHEJ repair efficiency (log10),[1],-0.0776
same,HR repair efficiency (log10),[2],-0.0883
COc1cc2c(cc1OC)-c1cc3ccc(OC)c(OC)c3c[n+]1CC2 [Palmatine hydrochloride],NHEJ repair efficiency (log10),[1],0.0374
same,HR repair efficiency (log10),[2],0.0612
CC(=O)O[C@H]1[C@H](OCCc2ccc(O)c(O)c2)O[C@H](CO)[C@@H](OC(=O)/C=C/c2ccc(O)c(O)c2)[C@@H]1O[C@@H]1O[C@@H](C)[C@H](O)[C@@H](O)[C@H]1O [2-Acetylacteoside],NHEJ repair efficiency (log10),[1],-0.00932
same,HR repair efficiency (log10),[2],-0.164
OC[C@H]1OC(O)[C@@H](O)[C@@H](O)[C@@H]1O (stereo partly specified) [Mannose],NHEJ repair efficiency (log10),[1],0.0722
same,HR repair efficiency (log10),[2],0.0481
O=C(O)c1cc(O)c2c(c1)C(C1c3cc(CO)cc(O)c3C(=O)c3c(OC4OC(CO)C(O)C(O)C4O)cccc31)c1cccc(OC3OC(CO)C(O)C(O)C3O)c1C2=O (stereo unspecified) [Sennoside D],NHEJ repair efficiency (log10),[1],0.274
same,HR repair efficiency (log10),[2],-0.297
C/C=C(/C)C(=O)OC(C)(C)[C@@H]1Cc2c(ccc3ccc(=O)oc23)O1 [Columbianadin],NHEJ repair efficiency (log10),[1],-0.0553
same,HR repair efficiency (log10),[2],-0.0376
O=C1C[C@@H](c2ccc(O)c(O)c2)Oc2cc(O)cc(O)c21 [Eriodictyol],NHEJ repair efficiency (log10),[1],-0.0055
same,HR repair efficiency (log10),[2],0.0227
CC1(C)CC[C@]2(C(=O)O)CCC3=C([C@@H](CCl)C[C@@H]4[C@@]5(C)C[C@H](O)[C@H](O)[C@@](C)(C(=O)O)[C@@H]5CC[C@@]34C)[C@@H]2C1 [Tenuigenin],NHEJ repair efficiency (log10),[1],0.0402
same,HR repair efficiency (log10),[2],0.0517
C[C@@H]1CC[C@@]2(OC1)O[C@H]1C[C@H]3[C@@H]4CC=C5C[C@@H](O)C[C@@H](O[C@@H]6O[C@H](C)[C@H](O)[C@H](O[C@@H]7OC[C@@H](O)[C@H](O)[C@H]7O)[C@H]6O[C@@H]6O[C@@H](C)[C@H](O)[C@@H](O)[C@H]6O)[C@]5(C)[C@H]4CC[C@]3(C)[C@H]1[C@@H]2C [Ophiopogonin D],NHEJ repair efficiency (log10),[1],-0.0762
same,HR repair efficiency (log10),[2],-0.0693
CC(C)=CCc1c(-c2ccc(O)cc2O)oc2c([C@H]3C=C(C)C[C@@H](c4ccc(O)cc4O)[C@@H]3C(=O)c3ccc(O)cc3O)c(O)cc(O)c2c1=O [Kuwanon G],NHEJ repair efficiency (log10),[1],0.0109
same,HR repair efficiency (log10),[2],0.129
COC(=O)C1=CO[C@@H](O[C@@H]2O[C@H](CO)[C@@H](O)[C@H](O)[C@H]2O)[C@H]2[C@@H]1[C@H](O)C[C@]2(C)O [Shanzhiside methylester],NHEJ repair efficiency (log10),[1],0.193
same,HR repair efficiency (log10),[2],0.314
"O=C(/C=C/c1ccc(O)c(O)c1)O[C@@H]1C[C@](OC(=O)/C=C/c2ccc(O)c(O)c2)(C(=O)O)C[C@@H](O)[C@H]1O [1,3-Di-O-Caffeoylquinic Acid]",NHEJ repair efficiency (log10),[1],-0.263
same,HR repair efficiency (log10),[2],-0.0833
C[C@H]1O[C@@H](O[C@H]2CC[C@@]3(C)[C@@H](CC[C@]4(C)[C@@H]3C=CC3=C5CC(C)(C)CC[C@]5(CO)[C@H](O)C[C@]34C)[C@]2(C)CO)[C@H](O)[C@@H](O[C@@H]2O[C@H](CO)[C@@H](O)[C@H](O)[C@H]2O)[C@H]1O [Saikosaponin B2],NHEJ repair efficiency (log10),[1],0.0489
same,HR repair efficiency (log10),[2],0.123
CC(CC(=O)C[C@@H](C)[C@H]1CC(=O)[C@@]2(C)C3=C(C(=O)[C@@H](O)[C@]12C)[C@@]1(C)CC[C@H](O)C(C)(C)[C@@H]1C[C@@H]3O)C(=O)O (stereo partly specified) [Ganoderic Acid G],NHEJ repair efficiency (log10),[1],0.055
same,HR repair efficiency (log10),[2],0.106
COc1ccc(-c2cc(=O)c3c(OC)c(OC)c(OC)c(OC)c3o2)cc1 [Tangeretin],NHEJ repair efficiency (log10),[1],-0.13
same,HR repair efficiency (log10),[2],-0.0674
Oc1cc(O)cc(/C=C/c2ccc(O)c(O)c2)c1 [Piceatannol],NHEJ repair efficiency (log10),[1],0.0759
same,HR repair efficiency (log10),[2],0.0923
C[C@@H]1O[C@@H](Oc2cc(O)c3c(=O)c(O[C@@H]4O[C@@H](C)[C@H](O)[C@@H](O)[C@H]4O)c(-c4ccc(O)cc4)oc3c2)[C@H](O)[C@H](O)[C@H]1O [Kaempferitrin],NHEJ repair efficiency (log10),[1],0.0262
same,HR repair efficiency (log10),[2],0.0294
CC(C)=CCOc1c2ccoc2cc2oc(=O)ccc12 [Isoimperatorin],NHEJ repair efficiency (log10),[1],-0.032 ± 0.014
same,HR repair efficiency (log10),[2],0.0188 ± 0.0059
COc1ccccc1 [Anisole],NHEJ repair efficiency (log10),[1],0.105
same,HR repair efficiency (log10),[2],0.043
COc1cc(C2Oc3ccc(C4Oc5cc(O)cc(O)c5C(=O)C4O)cc3OC2CO)ccc1O (stereo unspecified) [Iso-Silybin],NHEJ repair efficiency (log10),[1],-0.138
same,HR repair efficiency (log10),[2],-0.241
COc1ccc2c(c1O)-c1c(O)c(OC)cc3c1[C@H](C2)[N+](C)(C)CC3 [Magnoflorine hydrochloride],NHEJ repair efficiency (log10),[1],-0.0605
same,HR repair efficiency (log10),[2],-0.0478
